# Assay results: the supplement of paper PMC8728848
# About 410 targets per protein were measured; listed, in parts, are those with the strongest signals and a random draw of the rest.
# B1: PA-IL (Pseudomonas aeruginosa) (protein)
# chain: AWKGEVLANNEAGQVTSIIYNPGDVITIVAAGWASYGPTQKWGPQGDREHPDQGLICHDAFCGALVMKIGNSGTIPVNTGLFRWVAPNNVQGAITLIYNDVPGTYGNNSGSFSVNIGKDQS
# How the values were obtained:
# Test in all cases: glycan array binding signal (z-score within array); higher = stronger binding
# Conditions in all cases: glycan notation: IUPAC condensed, linker removed
# Fuc(a1-2)Gal(b1-3)GlcNAc = molecular target: Fuc(a1-2)Gal(b1-3)GlcNAc
# Summary of the method: (§1)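 Glycan array data came from 3228 arrays in the Consortium for Functional Glycomics database, and only arrays with an available protein sequence were kept. Glycan names were put into IUPAC-condensed notation, and columns mapping to the same glycan were averaged. The binding signal is a within-array Z-score, averaged across arrays of one protein sequence run at different concentrations or buffers and across linkers. A negative Z-score can be read as non-binding.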
# [1] = molecular target: Fuc(a1-2)[Gal(a1-4)]Gal(b1-4)GlcNAc
# Summary of the method: as §1
# [2] = molecular target: Fuc(a1-2)[GalNAc(a1-3)]Gal(b1-4)Glc
# Summary of the method: as §1
# [3] = molecular target: Fuc(a1-2)[GalNAc(a1-3)]Gal(b1-4)GlcNAc
# Summary of the method: as §1
# [4] = molecular target: Fuc(a1-2)[GalNAc(b1-3)]Gal
# Summary of the method: as §1
# Gal(a1-2)Gal = molecular target: Gal(a1-2)Gal
# Summary of the method: as §1
# Gal(a1-3)Gal(b1-4)Glc = molecular target: Gal(a1-3)Gal(b1-4)Glc
# Summary of the method: as §1
# [5] = molecular target: Gal(a1-3)Gal(b1-4)[Fuc(a1-3)]GlcNAc
# Summary of the method: as §1
# [6] = molecular target: Gal(a1-3)[Gal(a1-4)]Gal(b1-4)GlcNAc
# Summary of the method: as §1
# Gal(a1-4)GlcNAc = molecular target: Gal(a1-4)GlcNAc
# Summary of the method: as §1
# Gal(a1-6)Glc = molecular target: Gal(a1-6)Glc
# Summary of the method: as §1
# Gal(b1-3)Gal = molecular target: Gal(b1-3)Gal
# Summary of the method: as §1
# [7] = molecular target: Gal(b1-4)GlcNAc(b1-6)Gal(b1-4)GlcNAc(b1-6)GalNAc
# Summary of the method: as §1
# Glc(a1-4)Glc = molecular target: Glc(a1-4)Glc
# Summary of the method: as §1
# GlcA(b1-3)Gal = molecular target: GlcA(b1-3)Gal
# Summary of the method: as §1
# [8] = molecular target: GlcNAc(a1-3)Gal(b1-4)GlcNAc
# Summary of the method: as §1
# [9] = molecular target: Man(a1-2)Man(a1-2)Man(a1-6)[Man(a1-3)]Man
# Summary of the method: as §1
# Man(a1-2)Man(a1-3)Man = molecular target: Man(a1-2)Man(a1-3)Man
# Summary of the method: as §1
# [10] = molecular target: Man(a1-2)Man(a1-3)[Man(a1-2)Man(a1-6)]Man(a1-6)[Man(a1-2)Man(a1-2)Man(a1-3)]Man(b1-4)GlcNAc(b1-4)GlcNAc
# Summary of the method: as §1
# [11] = molecular target: Man(a1-2)Man(a1-6)[Man(a1-3)]Man(a1-6)[Man(a1-2)Man(a1-2)Man(a1-3)]Man(b1-4)GlcNAc(b1-4)GlcNAc
# Summary of the method: as §1
# [12] = molecular target: Neu5Ac(a2-3)Gal(b1-3)[Neu5Ac(a2-6)]GalNAc
# Summary of the method: as §1
# Neu5Gc(a2-3)Gal(b1-4)Glc = molecular target: Neu5Gc(a2-3)Gal(b1-4)Glc
# Summary of the method: as §1
binder,measurement,setting,value
B1,glycan array binding signal (z-score),Fuc(a1-2)Gal(b1-3)GlcNAc,-0.365
same,glycan array binding signal (z-score),[1],3.69
same,glycan array binding signal (z-score),[2],0.183
same,glycan array binding signal (z-score),[3],0.174
same,glycan array binding signal (z-score),[4],-0.363
same,glycan array binding signal (z-score),Gal(a1-2)Gal,4.77
same,glycan array binding signal (z-score),Gal(a1-3)Gal(b1-4)Glc,3.73
same,glycan array binding signal (z-score),[5],4.11
same,glycan array binding signal (z-score),[6],3.92
same,glycan array binding signal (z-score),Gal(a1-4)GlcNAc,3.15
same,glycan array binding signal (z-score),Gal(a1-6)Glc,1.53
same,glycan array binding signal (z-score),Gal(b1-3)Gal,-0.271
same,glycan array binding signal (z-score),[7],0.234
same,glycan array binding signal (z-score),Glc(a1-4)Glc,-0.365
same,glycan array binding signal (z-score),GlcA(b1-3)Gal,-0.365
same,glycan array binding signal (z-score),[8],-0.365
same,glycan array binding signal (z-score),[9],-0.365
same,glycan array binding signal (z-score),Man(a1-2)Man(a1-3)Man,-0.365
same,glycan array binding signal (z-score),[10],-0.357
same,glycan array binding signal (z-score),[11],-0.364
same,glycan array binding signal (z-score),[12],-0.365
same,glycan array binding signal (z-score),Neu5Gc(a2-3)Gal(b1-4)Glc,-0.364
